# Assay results as given in PubChem BioAssay (NCI).
# About 83,000 compounds went through this panel and 20% of them were active in at least one assay; those are over-represented in the sample as a whole.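 48-hour exposure, single concentration, 96-well plates; percent growth endpoint where 0 means no net growth. Active: below 10.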 Unmarked numbers belong to inactive results. The source made the active and inactive calls.
# Test system: HL-60(TB) leukemia
# Experiment: NCI-60 one-dose screen, 48 h (100 = growth as untreated, 0 = no growth, -100 = all killed)
# Conditions: 10 µM unless noted
row,Structure (SMILES),growth
1,Cc1ccccc1CNC(=O)C1CN(c2ccc(Cl)cc2)N(c2ccc(Cl)cc2)C1=O (stereo unspecified),94.7%
2,CC1(C)N=C(N)N=C(N)N1c1cccc(CCc2ccccc2)c1,32.4%
3,Cc1oc(-c2ccc(Cl)cc2Cl)cc1C(=O)Nc1nccs1,97.4%
4,Cn1cc(-c2nn3cc(-c4cccs4)nc3s2)c2cc(F)ccc21,3.45% (active)
5,COc1ccc(S(=O)(=O)Nc2cc(/C=C\c3cc(OC)c(OC)c(OC)c3)cc(OC)c2OC)cc1OC,2.73% (active)
6,CC(C)C1=NOC(=O)C1=Cc1cn(-c2ccccc2)nc1-c1ccc(Br)cc1,-28.8% (active)
7,CC1=C(C(=O)Nc2ccccc2)C(c2ccc3c(c2)OCO3)NC(=S)N1 (stereo unspecified),104%
8,Cc1ccc(S(=O)(=O)Oc2ccc3sc4cccc(NCCN(C)C)c4c(=O)c3c2)cc1,-64% (active)
9,Cc1cc(NCc2cc(Nc3ccnc4cc(Cl)ccc34)ccc2F)nc(N2CCN(C)CC2)n1,-46.6% (active)
10,Cc1ccc(C2SCC(=O)N2NC(=O)c2[nH]c3ccc(F)cc3c2-c2ccccc2)cc1 (stereo unspecified),78.6%
11,CC(=O)OCCC/C(=C/c1cc2ccccc2c2ccccc12)[N+](=O)[O-],-52.1% (active)
12,CCCCCCNC(=O)Oc1ccc(/C(=C(\C)c2ccc(OC)cc2)c2ccc(OCCN3CCCCC3)cc2)cc1,46.3%
13,Cc1nn(-c2cc(NC3CCC(O)CC3)c3c(=O)[nH]c(CCC(F)(F)F)cc3c2)c2c1C(=O)CC(C)(C)C2 (stereo unspecified),28%
14,CCn1c(SCc2ccc(C)cc2)nnc1-c1nn(-c2ccc(Cl)cc2Cl)c(-c2ccc(Cl)cc2)c1C,-13.1% (active)
15,NS(=O)(=O)c1ccc(C(=O)NN2C(=O)c3ccccc3C2=O)cc1,103%
16,C=C1C(=O)O[C@H]2[C@H]1CC/C(COC(=O)CCCCCCC(=O)OC/C1=C/CC[C@@]3(C)O[C@H]3[C@H]3OC(=O)C(=C)[C@@H]3CC1)=C\CC[C@@]1(C)O[C@@H]21,-13.8% (active)
17,COc1cnc2c(c1)C(=O)c1c-2n(CCCn2ccnc2)c(=O)c2cc(Cl)ccc12,-26.1% (active)
18,COC(=O)c1c(C)nc(C)c2c1C(=O)C(Br)=C(NCc1ccccc1)C2=O,-30.9% (active)

row,Structure (SMILES),growth
1,C=C1C(=O)O[C@H]2[C@H]1CC/C(C=Nc1ccc(C(F)(F)F)cc1N)=C\CC[C@@]1(C)O[C@@H]21,-7.77% (active)
2,Cc1c(C)c2c(c(C)c1NC(=O)/C=C\C(=O)O)CCC(C)(CCCC(C)CCCC(C)CCCC(C)C)O2 (stereo unspecified),37.3%
3,COc1cc(NCCCCN=C(N)NC(N)=NC(C)C)c2ncccc2c1,55.9%
4,O=C1/C(=C\c2ccccc2)CN(C(=O)c2ccccc2F)C/C1=C\c1ccccc1,10.1%
5,O=C(CCNC(=O)c1nc(-c2ccccc2)n(-c2ccc(Cl)cc2)n1)NO,96.8%
6,Nn1c(SCC(=O)Nc2cc(Cl)c(Cl)cc2Cl)nnc1-c1cc(F)c(Cl)cc1Cl,92%
7,COc1cnc2c(c1)C(=O)c1c-2n(CCCBr)c(=O)c2cc([N+](=O)[O-])ccc12,5.74% (active)
8,COc1ccc(NC(=O)c2nc(-c3cc(OC)c(OC)c(OC)c3)n(-c3cccc4ccccc34)n2)cc1OC,10%
9,CCN(CC)CCS(=O)(=O)CCNc1ccnc2cc(Cl)ccc12,-22.5% (active)
10,CN(C)CCS(=O)(=O)Nc1cc(-c2ccc3ncc(C#N)c(Nc4ccc(F)c(Cl)c4)c3c2)cnc1Cl,-28.4% (active)
11,CCc1ccc(-c2nnc(COc3ccc(-c4nc5cc(Cl)c(Cl)cc5[nH]4)cc3OC)o2)cc1,105%
12,COC(=O)c1c(C)nc(C)c2c1C(=O)C(Br)=C(NCCN1CCOCC1)C2=O,61.9%
13,O=C1/C(=C/c2ccc(O)cc2)Oc2ccc(Cl)cc21,81%
14,CC(=O)OC[Si](C)(C)c1ccccc1,100%
15,CCCCCCCCc1cc(Cl)c(O)c(Cl)c1,101%
16,O=C(O)c1cn(C2CC2)c2cc(N3CCN(Cc4nc5c(cnn5-c5ccc([N+](=O)[O-])cc5)c(=O)[nH]4)CC3)c(F)cc2c1=O,92.8%
17,COc1cccc(CC(C)=C(c2ccc(OCCN3CCCCC3)cc2)c2ccc(OCCN3CCCCC3)cc2)c1,-57.5% (active)
18,COc1ccc(-c2nc3c(c(=O)n2C(C)=O)C(c2ccc(Cl)cc2)c2sc4c(Cl)cccc4c2O3)cc1 (stereo unspecified),-14% (active)
